The source of these data is PubChem BioAssay (NCI).

Some test systems named below: HCT-15 colon; HT29 colon; SNB-75 CNS; SNB-19 CNS; U251 CNS; PC-3 prostate; SK-MEL-5 melanoma; UACC-62 melanoma; LOX IMVI melanoma; SK-MEL-28 melanoma; SK-MEL-2 melanoma; EKVX NSCLC; SN12C renal; UO-31 renal; TK-10 renal; ACHN renal; CAKI-1 renal; A498 renal; MOLT-4 leukemia; CCRF-CEM leukemia.
Assay in all cases: NCI-60 one-dose screen, 48 h (100 = growth as untreated, 0 = no growth, -100 = all killed)
What all share (conditions): 10 µM unless noted

The structures appear in SMILES notation. Compounds without any hit were thinned out: in the full panel of roughly 83,000, 20% have a hit.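 Testing used 96-well plates and a 48-hour single-concentration exposure. Example: -40 means 40% of the starting cells died.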 A number with no mark means an inactive call. Activity calls are given as the source filed them. The calls were made as follows: active = growth percent below 10; inactive = the rest.

As for `CC[C@]12C=CCN3CC[C@@]4(c5ccc(OC)cc5N(C)[C@H]4[C@@](O)(C(=O)OC)[C@@H]1OC(=O)CCN1CCc4ccccc4C1)[C@@H]32`, the growth with HCT-15 colon is 84.8%; in the test on HT29 colon it was 99%; in the test on SNB-75 CNS, 66.9%; with SNB-19 CNS, 91.9%; with U251 CNS, 87.5%; in the test on PC-3 prostate, 70.1%. Moreover, the growth in the test on SK-MEL-5 melanoma is 98.2%; in the test on UACC-62 melanoma it was 99%; in the test on LOX IMVI melanoma, 88.5%; in the test on SK-MEL-28 melanoma, 95%; with SK-MEL-2 melanoma, 108%; in the test on EKVX NSCLC, 88.6%. For the same compound, the growth in the test on SN12C renal is 99.4%; in the test on UO-31 renal, 71.6%; in the test with TK-10 renal, 98.8%; with ACHN renal it was 99.3%; in the test with CAKI-1 renal, 80.3%; with A498 renal, 94.5%. In addition, in the test with MOLT-4 leukemia, the growth was 80.5%.
For the compound `CC1=C(C)C(=O)C(Nc2ccc(C)c(C)c2)=C(Br)C1=O`, the growth is 92.3% with HCT-15 colon; 107% in the test with HT29 colon; 73.2% in the test on SNB-75 CNS; 97.4% with SNB-19 CNS; 102% with U251 CNS; 85% with PC-3 prostate. For the same compound, the growth in the test with SK-MEL-5 melanoma was 89.1%; in the test with UACC-62 melanoma it was 96.4%; in the test with LOX IMVI melanoma, -54.6% (active); with SK-MEL-28 melanoma it was 111%; with SK-MEL-2 melanoma, 112%; in the test on EKVX NSCLC, 34.2%. Moreover, the growth in the test with SN12C renal was 98.7%; in the test with UO-31 renal it was 90.8%; in the test on TK-10 renal, 157%; in the test with ACHN renal, 102%; in the test on CAKI-1 renal it was 94%; in the test with CCRF-CEM leukemia, -16.8% (active). Moreover, the growth in the test with MOLT-4 leukemia is -14.7% (active).
Consider `COc1cc(C(C)=C(c2ccc(OCCN(C)C)cc2)c2ccc(OCCN(C)C)cc2)ccc1F`, for which the growth was 101% with HCT-15 colon; 108% with HT29 colon; 100% in the test on SNB-75 CNS; 98.2% in the test with SNB-19 CNS; 106% in the test on U251 CNS; 110% in the test on PC-3 prostate. Moreover, the growth was 96.6% in the test with SK-MEL-5 melanoma; 97.8% in the test on UACC-62 melanoma; 95.3% in the test on LOX IMVI melanoma; 109% in the test on SK-MEL-28 melanoma; 109% with SK-MEL-2 melanoma; 96.1% with EKVX NSCLC. Also, the growth in the test with SN12C renal was 101%; in the test on UO-31 renal, 95.5%; in the test with TK-10 renal, 97.8%; in the test with ACHN renal it was 105%; in the test on CAKI-1 renal, 101%; in the test on A498 renal, 108%. Further, the growth with MOLT-4 leukemia is 108%.
As for `CCOC(=O)c1cnc2c(-c3ccc(Cl)c(Cl)c3)cnn2c1`, the growth in the test on HCT-15 colon is 40.8%; in the test on HT29 colon it was 56.8%; with SNB-75 CNS, 59.9%; in the test on SNB-19 CNS it was 82.5%; in the test with U251 CNS, 80.4%; in the test with PC-3 prostate, 73%. For the same compound, the growth in the test on SK-MEL-5 melanoma was 79.8%; in the test with UACC-62 melanoma, 60.8%; in the test with LOX IMVI melanoma it was 79%; with SK-MEL-28 melanoma, 80.4%; in the test with SK-MEL-2 melanoma, 83.9%; with EKVX NSCLC, 81.3%. The growth was 95.7% in the test with SN12C renal; 80.2% in the test with UO-31 renal; 117% in the test with TK-10 renal; 104% in the test on ACHN renal; 67.2% in the test on CAKI-1 renal; 68.4% in the test with CCRF-CEM leukemia. Moreover, in the test with MOLT-4 leukemia, the growth was 62.3%.
On to `COC(=O)c1cccc(NC2=C(Cl)C(=O)c3nc(C)ccc3C2=O)c1`, for which the growth with HCT-15 colon was 51.6%; with HT29 colon, 110%; in the test with SNB-75 CNS, 119%; with SNB-19 CNS it was 92.2%; with U251 CNS, 106%; in the test with PC-3 prostate, 85.4%. Moreover, the growth in the test on SK-MEL-5 melanoma was 97.9%; with UACC-62 melanoma, 95.4%; in the test with LOX IMVI melanoma, 10.2%; with SK-MEL-28 melanoma, 93.6%; in the test on SK-MEL-2 melanoma, 101%; in the test on EKVX NSCLC, 54.3%. Also, the growth in the test with UO-31 renal is 48.5%; in the test with TK-10 renal, 128%; with ACHN renal, 0.427% (active); with CAKI-1 renal it was 103%; in the test on A498 renal, 71%; with CCRF-CEM leukemia, 5.63% (active). The growth in the test with MOLT-4 leukemia was 19.7%.
Regarding `C[C@]12CC[C@H]3[C@@H](CC=C4C[C@@H](O)CC[C@@]43C)[C@@H]1CC[C@@H]2[C@](C)(O)CCc1cccnc1`, the growth is 70.2% in the test with HCT-15 colon; 69.1% in the test with HT29 colon; 62% with SNB-75 CNS; 71.4% in the test on SNB-19 CNS; 74.1% in the test on U251 CNS; 70.1% in the test with PC-3 prostate. For the same compound, the growth with SK-MEL-5 melanoma was 7.89% (active); in the test with UACC-62 melanoma, 62.6%; in the test on LOX IMVI melanoma, 75.9%; in the test on SK-MEL-28 melanoma it was 74.4%; with SK-MEL-2 melanoma, 79.8%; in the test with EKVX NSCLC it was 36.7%. Besides, the growth with UO-31 renal is 63.8%; in the test with TK-10 renal, 84.3%; with ACHN renal it was 60.7%; in the test on CAKI-1 renal, 69.1%; in the test on A498 renal, 72.8%; in the test with CCRF-CEM leukemia, 59.8%. Moreover, the growth in the test on MOLT-4 leukemia was 48.9%.
For `O=C(Nc1ccc(Cl)c(C(F)(F)F)c1)Nc1ccc2c(ccn2C(=O)c2cccc(F)c2)c1`, the growth in the test with HCT-15 colon is 17%; with HT29 colon it was 39.8%; in the test on SNB-75 CNS, 55%; with SNB-19 CNS, 39.7%; in the test with U251 CNS, 23.3%; with PC-3 prostate, 9.11% (active). Further, the growth in the test with SK-MEL-5 melanoma was 62.9%; in the test with UACC-62 melanoma it was 39.7%; in the test on LOX IMVI melanoma, 38.4%; with SK-MEL-28 melanoma, 46.6%; in the test with SK-MEL-2 melanoma, 45.3%; in the test with EKVX NSCLC, 30%. In addition, the growth was 42.9% in the test on SN12C renal; 35.6% with UO-31 renal; 45.9% with TK-10 renal; 17.7% in the test with ACHN renal; 29.1% in the test on CAKI-1 renal; 15.8% in the test with CCRF-CEM leukemia. The growth in the test with MOLT-4 leukemia was 10.9%.
`C#CCN(C)CCCOc1ccc(NC(=O)CCCCCCC(=O)NO)cc1Cl`: the growth in the test on HCT-15 colon is 64.9%; in the test with HT29 colon, 10.5%; with SNB-75 CNS, 26.3%; with SNB-19 CNS, 30.3%; with U251 CNS, 8.98% (active); in the test with PC-3 prostate, 26.5%. The growth in the test on SK-MEL-5 melanoma was -4.82% (active); in the test with UACC-62 melanoma it was -28.9% (active); in the test with LOX IMVI melanoma, -61.4% (active); in the test with SK-MEL-28 melanoma it was 27.1%; with SK-MEL-2 melanoma, 32.7%; in the test with EKVX NSCLC, 51.5%. Also, the growth in the test with UO-31 renal is 26.3%; with TK-10 renal it was 1.34% (active); in the test with ACHN renal, 20.3%; in the test on CAKI-1 renal, 17.9%; in the test on A498 renal it was -12.1% (active); in the test with CCRF-CEM leukemia, 15.5%. Moreover, the growth in the test on MOLT-4 leukemia is 16.9%.
